Laboratory results: PubChem BioAssay (NCATS)
“And” between values parts separate entries of the source, which are not always exact repeats. Equal values may be shown once. Results filed as inconclusive are left out. The source made the active and inactive calls. Unless noted, calls follow the shape of the dose curve; as a rule, active = well fitted curve in the direction sought with a large enough effect; inconclusive = small, poorly fitted or top-dose-only effect, or another doubt; inactive = no such curve, though single readings can be large; an effect the other way counts as inactive or inconclusive.

What was measured:
[1] = Cell Viability - BJ (AID 421; calls by dose curve;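 also: potency is read from the fitted curve at half-maximal effect; cells exposed to compound for 40 hours at 37 °C before readout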); details: BJ fibroblast viability, qHTS
Outline: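 Luminescent ATP signal (CellTiter-Glo, 20 min at room temperature) served as the read-out of viable BJ cells after 40 hours of compound treatment. Responses were scaled between DMSO and 100 uM tamoxifen, and AC50 values were obtained by Hill modeling.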

[2] = Cell Viability - MRC5 (AID 434; calls by dose curve;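 also: potency is read from the fitted curve at half-maximal effect; cells exposed to compound for 40 hours at 37 °C; potency reflects cytotoxicity seen as loss of intracellular ATP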); details: MRC5 lung fibroblast viability, qHTS
Outline: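 qHTS cytotoxicity in human lung fibroblast MRC5 cells; 40 hr treatment, 37 °C; cellular ATP by luciferase luminescence; DMSO = 0%, 100 uM tamoxifen = 100% inhibition; Hill-fit AC50.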

[3] = Cellular Toxicity (caspase-3) HepG2 (AID 654); details: HepG2 caspase-3 activation, luminescence; series mostly up to 92.2 µM;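 also: cells exposed to compound for 16 hours before reading; 0% = DMSO alone and 100% = caspase signal from 100 µM tamoxifen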
Outline: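 Cells plated 5 hr at 37 °C, compound added, incubated 16 hr at 37 °C. Caspase-Glo 3/7 reagent followed, 20 min at room temperature, then luminescence read. Activation scored as signal increase; AC50 from Hill fit.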

[4] = Cellular Toxicity (caspase-3) Jurkat (AID 655); details: Jurkat caspase-3 activation, luminescence; caspase-3 activation: at 92.2 µM (top of the series), DMSO = 0%, tamoxifen = 100%;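 also: cells exposed to compound for 16 h at 37 °C before reading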; also: potency is read from the fitted curve at half-maximal effect
Outline: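 Jurkat cells (5000/well) in complete medium were treated with compounds for 16 hr at 37 °C, then Caspase-Glo 3/7 luminescence was read after 20 min at room temperature. Data normalized to DMSO (basal) and 100 uM tamoxifen (100%); AC50 from Hill fit.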

[5] = Cellular Toxicity (caspase-3) SHSY5Y (AID 657); details: SH-SY5Y caspase-3 activation; series mostly up to 91.7 µM
Outline: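 SH-SY5Y human neuroblastoma cells (1500/well) were treated with compounds for 16 h at 37 °C, then Caspase-Glo 3/7 luminescence was read after 1 h at room temperature. Data normalized to DMSO and 10 uM staurosporine; AC50 from Hill fits.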

[6] = Cellular Toxicity (caspase-3) BJ (AID 658); details: BJ fibroblasts, luminescence; Potency: caspase-3 activation; series mostly up to 91.7 µM
Outline: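 Readout: Caspase-Glo 3/7 luminescence increase in BJ cells after 16 hr treatment at 37 °C. Staurosporine and tamoxifen served as positive controls; AC50 values came from Hill modelling of data normalized to DMSO and 10 uM staurosporine.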

[7] = Cellular Toxicity (caspase-3) MRC-5 (AID 659); details: MRC-5 cells, luminescence, normalized: DMSO 0%, 10 µM staurosporine 100%; series mostly up to 91.7 µM
Outline: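 Concentration-dependent caspase 3/7 activation is measured in human normal lung fibroblasts (MRC-5) following 16-hour treatment. AC50 values come from standard Hill-equation modeling of luminescence normalized to DMSO and 10 uM staurosporine.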

[8] = Cellular Toxicity (caspase-3) Mesangial (AID 660); details: mesangial cells, normalized: DMSO 0%, 100 µM tamoxifen 100%; series mostly up to 91.7 µM;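 also: combined caspase 3 and 7 activity read by Caspase-Glo luminescence; cells exposed to compound for 16 h before the caspase read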
Outline: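 Mesangial cells, 1000/well, 5 h settle at 37 °C; compound 16 h, 37 °C; Caspase-Glo 3/7 reagent 20 min RT; luminescence. Norm.: DMSO = 0%, tamoxifen 100 uM = 100%. AC50, Hill fit.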

[9] = Cellular Toxicity (caspase-3) SK-N-SH (AID 661); details: SK-N-SH caspase-3 activation, qHTS, DMSO as zero, staurosporine as full; series mostly up to 91.7 µM
Outline: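 Human neuroblastoma SK-N-SH, 1500 cells/well, 5 hr pre-incubation, then compound 16 hr, 37 °C. Caspase-Glo 3/7 reagent, 1 hr RT, luminescence. Norm. to DMSO/10 uM staurosporine; Hill-fit AC50.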

[10] = Cellular Toxicity (caspase-3) Renal Proximal Tubule (AID 667); details: renal proximal tubule cells, primary cells freshly taken from rat; Potency: caspase-3 activation; series mostly up to 91.7 µM;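 also: cells exposed to compound for 16 hours at 37 °C before detection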
Outline: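 Primary rat proximal tubule cells, 1000/well, 5 h plating at 37 °C, then compound 16 h at 37 °C. Caspase-Glo 3/7 reagent, 1 h RT, luminescence. Normalized to DMSO (basal) and 10 uM staurosporine (100%); Hill-fit AC50.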

[11] = MultiTox-Fluor Cytotoxicity Assay - LYMP1-001 - Dead Cells (AID 946); details: LYMP1-001 lymphoblastoid cells, dead-cell protease fluorescence; series mostly up to 92.2 µM;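 also: 0% = DMSO and 100% = tetraoctylammonium bromide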
Outline: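 AC50 from Hill fit of concentration-response; data normalized to DMSO (basal) and 15 uM tetraoctylammonium bromide (100%). LYMP1-001 lymphoblastoid cells, 2500/well, 16 hr compound at 37 C; dead-cell protease fluorescence, Ex/Em 485/520.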

[12] = Cell Viability - LYMP1-002 - Assay at 16 hr (AID 948); details: LYMP1-002 lymphoblastoid cell viability; series mostly up to 92.2 µM;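 also: 0% = DMSO alone and full effect = 92 µM tetraoctylammonium bromide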
Outline: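 Human lymphoblastoid cells (LYMP1-002), 2500/well, were preincubated 5 hr at 37 C, then exposed to compounds for 16 hr at 37 C in complete medium. Cellular ATP was read by CellTiter-Glo luminescence after 30 min at room temperature; AC50 from Hill fits.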

[13] = MultiTox-Fluor Cytotoxicity Assay - LYMP1-002 - Live Cells (AID 955); details: LYMP1-002 lymphoblastoid live-cell protease fluorescence viability; series mostly up to 46.1 µM; also: % is scaled to controls: 0 for no effect and ±100 for the full control effect
Outline: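 Read-out is live-cell protease activity (cell-permeant GF-AFC substrate, fluorescence Ex/Em=405/510), where a decrease indicates acute toxicity. Human lymphoblastoid cells were treated 16 hours at 37 C in a concentration series, and AC50 values came from standard Hill modelling.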

[14] = Cell Viability - LYMP1-003 - Assay at 24 hr (AID 963); details: LYMP1-003 lymphoblastoid cell viability; series mostly up to 92.2 µM;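 also: plate controls were DMSO only for no effect and tetraoctylammonium bromide positive control for full effect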
Outline: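 Cells seeded at 2500/well, 5 hr at 37 C; compounds added; 24 hr at 37 C; CellTiter-Glo added, 30 min room temperature; luminescence read. Decrease in ATP taken as cytotoxicity, AC50 from Hill modelling.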

[15] = Cell Viability - LYMP2-026 (AID 989); details: LYMP2-026 lymphoblastoid cell viability, qHTS; series mostly up to 92.2 µM;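 also: cells exposed to compound for 24 h at 37 °C; % is scaled to controls: 0 for no effect and ±100 for the full control effect; nearly all actives have a fitted effect of over 50% in size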
Outline: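 Luminescent ATP signal (CellTiter-Glo, 30 min room temperature) measures viable lymphoblastoid cells after 24 hr compound treatment at 37 C. Decreased ATP reflects acute toxicity; AC50 values come from Hill-equation modeling.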

[16] = Cell Viability - LYMP1-002 - Assay at 24 hr (AID 993); details: LYMP1-002 lymphoblastoid cells viability; series mostly up to 92.2 µM; also: % is scaled to controls: 0 for no effect and ±100 for the full control effect
Outline: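 Cells plated 2500/well, 5 hr 37 C; compounds added, 24 hr 37 C; CellTiter-Glo added, 30 min RT; luminescence read. Tetraoctylammonium bromide positive control. Hill-equation AC50.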

[17] = qHTS Assay for Identification of Small Molecule Inducers of Hypoxia Response (AID 2120; active = well fitted curve in the direction sought with a large enough effect in the signal ratio, with a control signal flat, not every such curve was filed as active; the % refers to the signal ratio; also: 0% is about no effect); details: hypoxia response reporter cells, beta-lactamase ratio readout; series mostly up to 104 µM
Outline: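 ME-180 HRE-bla cells plated in Opti-MEM/0.5% dialyzed FBS, rested 4-5 h, then dosed with compound titrations by pin tool. After 17 h at 37 degrees C, CCF4 dye loaded 2.5 h at RT; 460/530 nm ratio gave %Activity and AC50.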

[18] = target: Peroxisome proliferator-activated receptor alpha (Homo sapiens) (UniProt Q07869); assay: qHTS assay for small molecule agonists of the peroxisome proliferator-activated receptor alpha (PPARalpha) signaling pathway (AID 651778); details: PathHunter PPARalpha complementation, chemiluminescence, 6 h; max response: hits give high values; also: % of control where 0% means no effect
Outline: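 Chemiluminescence from complemented enzyme reported PPARalpha activation in cells after 6 hr of compound treatment at 37 C. The detection reagent was incubated for 60 min at room temperature, and compounds were scored as agonists.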

[19] = qHTS assay for cell viability of the p53RE-bla HCT-116 cell line (AID 743292); details: p53RE-bla HCT-116 viability, ATP luminescence, 16 h; series mostly up to 95 µM; also: % is scaled to controls: 0 for no effect and ±100 for the full control effect; nearly all actives have a fitted effect of over 55% in size
Outline: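 Viability of compound-treated p53RE-bla HCT-116 cells is taken from ATP-dependent luciferase luminescence. Treatment lasts 16 h at 37 C after a 5 h settling period; detection follows 30 min at room temperature.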

[20] = Cellular Toxicity (caspase-3) Hek293 (AID 664); details: HEK293 caspase-3 activation, DMSO = 0%, 100 µM tamoxifen = 100%; at 92.2 µM (top of the series);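 also: cells exposed to compound for 16 h at 37 °C before readout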
Outline: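 Cells plated, 5 hr at 37 °C; compounds added; 16 hr at 37 °C; Caspase-Glo 3/7 reagent, 20 min RT; luminescence read. Activation expressed relative to DMSO and 100 uM tamoxifen, AC50 by Hill model.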

Sequence of Peroxisome proliferator-activated receptor alpha (Homo sapiens) (Q07869 whole entry, looked up): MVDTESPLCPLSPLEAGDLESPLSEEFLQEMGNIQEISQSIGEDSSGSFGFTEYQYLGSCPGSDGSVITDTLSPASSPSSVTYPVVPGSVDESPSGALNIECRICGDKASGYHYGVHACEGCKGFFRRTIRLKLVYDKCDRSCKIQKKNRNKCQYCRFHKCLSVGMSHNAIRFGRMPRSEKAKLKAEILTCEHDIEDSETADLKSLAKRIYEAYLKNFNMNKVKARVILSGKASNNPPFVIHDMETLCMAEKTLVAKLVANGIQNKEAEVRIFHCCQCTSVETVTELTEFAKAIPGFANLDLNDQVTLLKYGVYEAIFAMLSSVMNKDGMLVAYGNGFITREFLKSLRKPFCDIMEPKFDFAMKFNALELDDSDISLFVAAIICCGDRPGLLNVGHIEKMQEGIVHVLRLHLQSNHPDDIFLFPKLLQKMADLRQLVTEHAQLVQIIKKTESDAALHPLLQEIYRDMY

CCCCCCCC/C=C\CCCCCCCC(=O)N(CCO)CCO
active: caspase-3 activation [4] 96.6%
inactive: Potency [1] > 92 µM | Potency [2] > 92 µM | Potency [3] | Potency [5] | Potency [6] | outcome [7] | outcome [8] | outcome [9] | Potency [10] | Potency [11] | Potency [12] | outcome [13] | Potency [14] | Potency [15] | Potency [16] | Potency [17] | max response [18] 28.4% | Potency [19]

Oc1cc(Cl)cc(Cl)c1Cl
inactive: Potency [1] > 92 µM | Potency [2] > 92 µM | Potency [3] | Potency [4] | Potency [5] | Potency [6] | outcome [7] | outcome [8] | outcome [9] | caspase-3 activation [20] -0.269% | Potency [10] | Potency [11] | Potency [12] | outcome [13] | Potency [14] | Potency [15] | Potency [16] | Potency [17] | max response [18] 6.36% | Potency [19]

O=C(OCc1ccccc1)c1ccccc1O
inactive: Potency [1] > 92 µM | Potency [2] > 92 µM | Potency [3] | Potency [4] | Potency [5] | Potency [6] | outcome [7] | outcome [8] | outcome [9] | caspase-3 activation [20] -1.91% | Potency [10] | Potency [11] | Potency [12] | outcome [13] | Potency [14] | Potency [15] | Potency [16] | Potency [17] | max response [18] -2.61% and -0.719% | Potency [19]

CC(C)(C)C(=O)C1C(=O)c2ccccc2C1=O
inactive: Potency [1] > 92 µM | Potency [2] > 92 µM | Potency [3] | Potency [4] | Potency [5] | Potency [6] | outcome [7] | outcome [8] | outcome [9] | caspase-3 activation [20] -1.93% | Potency [10] | Potency [11] | Potency [12] | outcome [13] | Potency [14] | Potency [15] | Potency [16] | Potency [17] | max response [18] 0.134% | Potency [19]

O=C1c2ccccc2C(=O)C1(O)O
inactive: Potency [3] | Potency [5] | Potency [6] | outcome [7] | outcome [8] | outcome [9] | caspase-3 activation [20] 0.893% | Potency [10] | Potency [11] | Potency [12] | outcome [13] | Potency [14] | Potency [15] | Potency [16] | Potency [17] | max response [18] 0.0449% | Potency [19]
active: Potency [2] 44.8 µM | Potency [4] 31.6 µM

O=C(Cl)c1ccc([N+](=O)[O-])cc1
inactive: Potency [1] > 92 µM | Potency [2] > 92 µM | Potency [3] | Potency [4] | Potency [5] | Potency [6] | outcome [7] | outcome [8] | outcome [9] | caspase-3 activation [20] -0.0349% | Potency [10] | Potency [11] | Potency [12] | outcome [13] | Potency [14] | Potency [15] | Potency [16] | Potency [17] | max response [18] -4.65% | Potency [19]
